PubChem BioAssay (NCATS)
Results filed as inconclusive are left out. Active and inactive are the calls of the source. Unless noted, calls follow the shape of the dose curve; as a rule, active = well fitted curve in the direction sought with a large enough effect; inconclusive = small, poorly fitted or top-dose-only effect, or another doubt; inactive = no such curve, though single readings can be large; an effect the other way counts as inactive or inconclusive.

What was measured:
[1] = HEK-293 Cancer Cell Toxicity qHTS against the NCATS CANVASS Library (AID 1347355); also: nearly all actives have a fitted effect of over 65% in size; also: potency is read from the fitted curve at half-maximal effect; as to outcome: series mostly up to about 46 µM
Summary of the method: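 First, 1000 cells go into each well and rest for 4 hours. Next, an 11-point dilution range is pinned in. Plates then incubate 72 hours before CellTiter-Glo addition and luminescence reading.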

[2] = test system: NAD(P)H diaphorase (Clostridium kluyveri); test: Diaphorse counterscreen qHTS: Assay Interference Panel against the NCATS CANVASS Library (AID 1347362); also: 0% is about no effect
Summary of the method: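 Clostridium kluyveri diaphorase in PBS + 0.01% Tween-20 preincubated 15 min with compounds. Resazurin and NADH then added for 5 min at room temperature in the dark; resorufin fluorescence read (ex 525, em 598).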

[3] = KB-8-5-11 Cancer Cell Toxicity qHTS against the NCATS CANVASS Library (AID 1347364); also: nearly all actives have a fitted effect of over 75% in size; also: potency is read from the fitted curve at half-maximal effect
Summary of the method: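 Terse: KB-8-5-11, 500 cells/well, 72 hr, 37C/5% CO2, 11-pt titration, CellTiter-Glo readout; confirmatory runs ± 1uM tariquidar in medium.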

[4] = Cytotoxicity qHTS for assessment of Hepg2 cells membrane integrity screened against the NCATS CANVASS Library (AID 1347387)
Summary of the method: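 Cells were seeded at 2000 per well and left overnight to attach. Compounds were pin-transferred to give 0.59 nM - 46 uM in an 11-point series and incubated 5 hr at 37C. CytoTox-ONE reagent was added and, after 10 min at room temperature, fluorescence (ex 560, em 590 nm) was read.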

[5] = qHTS for activators of dead-cell proteases activity screened against the NCATS CANVASS Library (AID 1347392);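 also: luminescence from protease leaking out of membrane-damaged cells cleaving impermeant substrate; rising signal means more cytotoxicity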; also: potency is read from the fitted curve at half-maximal effect
Summary of the method: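 HepG2, 2000 cells/well, 18 h attach; cpd 11-pt, 5 h 37C 5% CO2; CytoTox-Glo (AAF-aminoluciferin) 15 min RT; luminescence read.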

[6] = qHTS for Antimalaria activity screened against the NCATS CANVASS Library (AID 1347380); also: nearly all actives have a fitted effect of over 40% in size; also: potency is read from the fitted curve at half-maximal effect;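 as to activity change, negative = inhibition: Plasmodium falciparum strain Dd2 asexual parasites grown in red blood cells; series mostly up to about 29 µM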
Summary of the method: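 Compounds are titrated over 11 concentrations onto Dd2 parasite cultures (0.3% parasitemia, 2.5% hematocrit). Growth over 72 h at 37C in low oxygen is measured as SYBR Green DNA fluorescence after lysis.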

[7] = SDT Cancer Cell Toxicity qHTS against the NCATS CANVASS Library (AID 1347365); also: nearly all actives have a fitted effect of over 60% in size; also: potency is read from the fitted curve at half-maximal effect
Summary of the method: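 Cytotoxicity is measured from cellular ATP: compounds in an 11-point concentration series are pinned onto SDT cells, incubated 72 hr at 37C, then CellTiterGlo is added and luminescence read.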

[8] = Primary qHTS for inhibitors of nuclear receptor binding SET domain protein 2 (NSD2) in an isogenic RCH-ACV NSD2 p.E1099K mutant (9B) (AID 1645876); also: nearly all actives have a fitted effect of over 70% in size; also: potency is read from the fitted curve at half-maximal effect
[9] = Primary qHTS for inhibitors of nuclear receptor binding SET domain protein 2 (NSD2) in an RCH-ACV wild type WT cells (2C) (AID 1645877); also: nearly all actives have a fitted effect of over 70% in size; also: potency is read from the fitted curve at half-maximal effect
[10] = target: Glutathione peroxidase 1 (Homo sapiens) (UniProt P07203); test: Primary qHTS Assay for Inhibitors of Recombinant Selenoprotein Glutathione Peroxidase 1 (GPX1) (AID 1845191); also: nearly all actives have a fitted effect of over 65% in size
Summary of the method: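 GR-coupled readout: NADPH consumption tracked by fluorescence, ex 340/em 450 nm, at t=0 and after 15 min at RT. Final mix 10 nM GPX1, 1 mM GSH, 0.5 mM CHP, 0.5 mM NADPH, 100 nM GR, 0.01% BSA, following 30 min enzyme–compound preincubation.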

[11] = Panc-1005 Cancer Cell Toxicity qHTS against the NCATS CANVASS Library (AID 1347349); also: nearly all actives have a fitted effect of over 60% in size; also: potency is read from the fitted curve at half-maximal effect
Summary of the method: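 1000 cells/well; 4 h settle; 11-pnt titration; 72 h, 37 degrees C, 5% CO2; CellTiter-Glo, 15min RT; luminescence read.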

[12] = target: Nuclear receptor subfamily 1 group I member 3 (Homo sapiens) (UniProt Q14994); test: qHTS for Constitutive Androstane Receptor (CAR) Antagonist screened against the NCATS CANVASS Library (AID 1347372); also: potency is read from the fitted curve at half-maximal effect;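 as to activity change, negative = inhibition: cells stimulated with 50 nM CITCO agonist so inhibition reflects antagonism; luciferase from CYP2B6 promoter reporter driven by hCAR in HepG2 cells; series mostly up to about 46 µM; % is scaled to controls: 0 for no effect and ±100 for the full control effect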
Summary of the method: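 Luminescence readout (ONE-Glo, 30 min RT) of CYP2B6-2.2kb reporter in HepG2-hCAR cells after 24hr, 37C treatment with compound against 50 nM CITCO; CellTiter-Fluor viability read beforehand.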

[13] = target: Glucocorticoid receptor (Homo sapiens) (UniProt P04150); test: GR-GFP Redistribution (AID 450;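 active = compounds whose dose series gives a full or clear partial fitted curve of increased nuclear translocation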; also: potency is read from the fitted curve at half-maximal effect); settings: U2OS GR-GFP nuclear translocation, laser cytometry, 2 h
[14] = target: Glucocorticoid receptor (Homo sapiens) (UniProt P04150); test: GR-EFC Redistribution (AID 451; calls by dose curve; also: potency is read from the fitted curve at half-maximal effect); settings: CHO-K1 GR-EFC translocation, beta-gal luminescence, 2 h
Summary of the method: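 CHO-K1 cells expressing nuclear EA and GR-ED fragments of b-gal; compounds titrated up to 46 uM final, 2 h at 37 C. GR nuclear translocation read as complemented b-gal luminescence after 1 h RT detection.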

[15] = target: Ubiquitin carboxyl-terminal hydrolase 1 (Homo sapiens) (UniProt O94782); test: Inhibitors of USP1/UAF1: Pilot qHTS (AID 504865);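 also: rhodamine fluorescence freed from ubiquitin-rhodamine substrate followed over time; top concentration of the series differs between compounds; % is scaled to controls: 0 for no effect and ±100 for the full control effect; nearly all actives have a fitted effect of over 35% in size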
Summary of the method: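 Kinetic fluorescence assay: 1nM USP1/UAF1, 15 min compound preincubation, then 150nM Ub-Rho; 480/540 nm.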

[16] = target: DNA dC->dU-editing enzyme APOBEC-3G (Homo sapiens) (UniProt Q9HC16); test: qHTS for inhibitors of Vif-A3G interactions: Validation (AID 588379); also: 0% is about no effect
Summary of the method: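 Yellow fluorescence (Ex 488, Em 500-530) of Vif-coexpressing HeLa A3G-eYFP cells, scanned by Acumen cytometer, reports blocked A3G degradation. Cells plated at 700/well overnight at 37 deg C before compound addition, then a further overnight compound incubation at 37 deg C.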

[17] = Primary qHTS for small molecule stabilizers of the endoplasmic reticulum resident proteome: Secreted ER Calcium Modulated Protein (SERCaMP) assay (AID 1508630); also: % is scaled to controls: 0 for no effect and ±100 for the full control effect
Summary of the method: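 The SH-SY5Y reporter protocol was run at 3 concentrations up to 38.3 uM (primary) or 11 concentrations (follow-up): 16 h compound, 100 nM thapsigargin for 4 h, then extracellular luciferase luminescence.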

[18] = qHTS drug screen for cell cycle checkpoint inhibitors in PARPi-resistant BRCA-mutant ovarian cancer cell lines. (AID 1963452; calls by dose curve); settings: PEO1/OlaR viability, CellTiter-Glo luminescence, 96 h, stronger effect = lower value
Summary of the method: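 PEO1, PEO4 and PEO1/OlaR ovarian cancer cells, 600 per well, exposed 96 h at 37C to a dilution series. Viability read by CellTiter-Glo luminescence, normalized to DMSO and empty wells; activity summarized as Z-AUC.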

Sequence of Nuclear receptor subfamily 1 group I member 3 (Homo sapiens) (Q14994 whole entry, looked up): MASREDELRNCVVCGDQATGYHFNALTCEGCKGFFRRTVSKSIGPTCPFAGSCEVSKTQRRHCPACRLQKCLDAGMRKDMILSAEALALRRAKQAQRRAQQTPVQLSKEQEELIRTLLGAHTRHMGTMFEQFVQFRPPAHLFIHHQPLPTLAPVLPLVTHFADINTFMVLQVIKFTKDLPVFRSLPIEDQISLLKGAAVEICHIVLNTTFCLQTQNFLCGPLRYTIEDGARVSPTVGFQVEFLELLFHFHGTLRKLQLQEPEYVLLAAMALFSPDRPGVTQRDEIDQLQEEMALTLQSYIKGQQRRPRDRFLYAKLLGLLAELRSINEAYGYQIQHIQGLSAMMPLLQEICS
Sequence of Glucocorticoid receptor (Homo sapiens) (P04150 whole entry, looked up, the tested form may be a part): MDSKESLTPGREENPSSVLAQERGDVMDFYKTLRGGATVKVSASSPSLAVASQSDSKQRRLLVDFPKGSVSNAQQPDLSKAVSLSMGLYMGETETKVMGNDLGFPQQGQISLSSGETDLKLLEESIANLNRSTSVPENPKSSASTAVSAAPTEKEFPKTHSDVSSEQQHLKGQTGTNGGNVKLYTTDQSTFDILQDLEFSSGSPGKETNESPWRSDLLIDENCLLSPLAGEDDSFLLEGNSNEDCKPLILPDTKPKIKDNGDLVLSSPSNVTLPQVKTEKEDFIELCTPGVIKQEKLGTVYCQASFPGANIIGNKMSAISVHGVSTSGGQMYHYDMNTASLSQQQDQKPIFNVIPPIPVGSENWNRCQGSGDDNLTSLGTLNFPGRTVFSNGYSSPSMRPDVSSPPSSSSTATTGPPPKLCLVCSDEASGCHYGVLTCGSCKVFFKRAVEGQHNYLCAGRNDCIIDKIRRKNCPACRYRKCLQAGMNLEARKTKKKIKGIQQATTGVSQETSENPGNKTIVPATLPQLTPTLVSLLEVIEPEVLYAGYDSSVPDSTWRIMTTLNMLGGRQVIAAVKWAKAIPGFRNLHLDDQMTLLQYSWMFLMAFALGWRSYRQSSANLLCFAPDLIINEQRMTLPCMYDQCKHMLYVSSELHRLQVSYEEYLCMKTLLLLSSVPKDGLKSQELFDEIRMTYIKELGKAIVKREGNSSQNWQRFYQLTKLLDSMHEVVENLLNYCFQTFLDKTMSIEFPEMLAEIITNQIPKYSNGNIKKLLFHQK
Sequence of Glutathione peroxidase 1 (Homo sapiens) (P07203 whole entry, looked up): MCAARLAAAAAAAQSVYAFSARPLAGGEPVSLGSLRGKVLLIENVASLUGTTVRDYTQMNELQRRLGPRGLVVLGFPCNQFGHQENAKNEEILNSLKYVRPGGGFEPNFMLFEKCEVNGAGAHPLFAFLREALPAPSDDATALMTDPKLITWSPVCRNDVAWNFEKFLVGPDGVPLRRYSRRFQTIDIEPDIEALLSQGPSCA
Sequence of Ubiquitin carboxyl-terminal hydrolase 1 (Homo sapiens) (O94782 whole entry, looked up): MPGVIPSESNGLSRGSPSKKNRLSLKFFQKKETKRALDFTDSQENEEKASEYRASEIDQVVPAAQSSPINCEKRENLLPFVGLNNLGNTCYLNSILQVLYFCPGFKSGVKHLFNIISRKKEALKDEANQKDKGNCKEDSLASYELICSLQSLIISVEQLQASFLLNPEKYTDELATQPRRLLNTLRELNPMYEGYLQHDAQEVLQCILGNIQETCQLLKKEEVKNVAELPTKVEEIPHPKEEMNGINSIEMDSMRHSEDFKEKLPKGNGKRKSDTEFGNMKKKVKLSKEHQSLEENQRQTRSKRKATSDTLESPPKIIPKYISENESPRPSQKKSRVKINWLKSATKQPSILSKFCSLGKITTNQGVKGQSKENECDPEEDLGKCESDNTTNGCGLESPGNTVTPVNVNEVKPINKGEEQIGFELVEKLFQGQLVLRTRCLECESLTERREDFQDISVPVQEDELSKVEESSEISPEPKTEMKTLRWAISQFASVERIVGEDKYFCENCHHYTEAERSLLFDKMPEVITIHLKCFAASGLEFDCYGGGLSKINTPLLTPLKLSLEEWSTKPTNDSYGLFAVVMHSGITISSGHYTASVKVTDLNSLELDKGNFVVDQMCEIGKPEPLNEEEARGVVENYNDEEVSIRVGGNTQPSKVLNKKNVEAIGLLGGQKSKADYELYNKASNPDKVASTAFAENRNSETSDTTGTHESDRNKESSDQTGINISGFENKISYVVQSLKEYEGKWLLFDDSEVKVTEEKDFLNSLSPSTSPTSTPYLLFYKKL
Sequence of DNA dC->dU-editing enzyme APOBEC-3G (Homo sapiens) (Q9HC16 whole entry, looked up): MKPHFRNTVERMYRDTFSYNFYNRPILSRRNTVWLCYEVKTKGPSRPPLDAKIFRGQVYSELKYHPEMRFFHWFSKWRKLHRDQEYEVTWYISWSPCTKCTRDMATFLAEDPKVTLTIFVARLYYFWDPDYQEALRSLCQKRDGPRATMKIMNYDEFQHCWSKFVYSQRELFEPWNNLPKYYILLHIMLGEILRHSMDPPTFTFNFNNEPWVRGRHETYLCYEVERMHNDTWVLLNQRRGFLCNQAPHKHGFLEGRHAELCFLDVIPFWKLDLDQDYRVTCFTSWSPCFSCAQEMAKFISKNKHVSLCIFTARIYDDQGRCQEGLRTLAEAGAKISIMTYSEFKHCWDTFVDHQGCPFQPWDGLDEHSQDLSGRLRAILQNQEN

O=Cc1ccc2n1C[C@@]1(C[C@H](O)[C@H](O)CO1)OC2
inactive: Potency [1] | Potency [2] | Potency [3] | outcome [4] | Potency [5]

O=C(O)[C@@]12COC3(O)C1CCN1CC[C@H]3[C@@H]1c1c2[nH]c2ccccc12
inactive: Potency [3] | Potency [6] | outcome [4] | Potency [5]

CC(C)(Br)[C@@H](Cl)C[C@H](Br)[C@](C)(Cl)/C=C/Br
active: Potency [7] 18.7 µM
inactive: Potency [2] | Potency [6] | outcome [4]

O=C1CCCC2=C1C(c1ccccc1Br)N=C(Nc1nc3ccccc3o1)N2 (stereo not drawn)
inactive: Potency [8] | Potency [9] | Potency [10]

CC[C@@H]1C[C@@]2(CC)OC(=O)[C@@]3(CC)OC(=O)[C@@H]1[C@@H]23
inactive: Potency [11] | Potency [1] | Potency [2] | Potency [3] | Potency [5]

C[C@@H]1C[C@H]2C[C@]3(CCCCN3C)[C@@H]3C[C@H]2[C@H](C1)N(C)C3
inactive: Potency [11] | Potency [3] | outcome [4] | Potency [5]

O=Cc1ccc2n1C[C@@]1(OC2)O[C@H](CO)[C@@H](O)[C@@H]1O
inactive: Potency [11] | Potency [1] | Potency [2] | Potency [3] | Potency [7] | Potency [12] | Potency [6] | outcome [4] | Potency [5]

C/C=C1/CC[C@@H]2c3[nH]c4ccccc4c3CCN2C1
inactive: Potency [2] | Potency [3] | Potency [7] | Potency [12] | outcome [4] | Potency [5]

C=C[C@]1(C)CC[C@@H]([C@H](C)C(=O)/C=C/C(C)C)O1
inactive: Potency [1] | Potency [3] | Potency [7] | Potency [12] | Potency [5]

C=CC(=C)CC[C@]1(C)[C@H]2C[C@H](OC(=O)C(C)CC)C=C3[C@H](OC(C)=O)O[C@H](OC(C)=O)[C@@]32[C@H](OC)C[C@@H]1C (stereo partly drawn)
active: Potency [3] 7.62 µM | Potency [6] 0.545 µM | Potency [5] 60.6 µM

CN1CC[C@]2(c3cccc4c3N[C@@H]3N(C)CC[C@]43[C@@]34CCN(C)[C@@H]3Nc3c([C@]56CCN(C)[C@H]5Nc5ccccc56)cccc34)c3ccccc3N[C@H]12
active: Potency [3] 9.35 µM | Potency [12] 26.3 µM
inactive: Potency [2]

COc1ccc2cc(NC(=O)C3=NO[C@H]4[C@H](O)C=C[C@@H](Cl)[C@@]4(O)C3)c(=O)oc2c1OC
inactive: Potency [11] | Potency [2] | Potency [3] | Potency [6] | outcome [4] | Potency [5]

COc1cc(N)c(Cl)cc1C(=O)N[C@H]1CCN(CCCOc2ccc(F)cc2)C[C@@H]1OC
inactive: Potency [13] > 46 µM | Potency [14] > 46 µM | Potency [15] | Potency [16]

COc1ccc(/C=C2\COc3cc(O)ccc3C2=O)cc1
inactive: Potency [2] | Potency [5]

CC1(C)C=Cc2c(ccc3c2OC[C@@H](c2ccc(O)cc2O)C3)O1
inactive: Potency [2] | Potency [3] | outcome [4] | Potency [5]

C=C(C)CC[C@H](Cc1c(O)cc(O)c2c1O[C@H](c1ccc(O)cc1O)CC2=O)C(=C)C
inactive: Potency [2] | Potency [3] | Potency [12]
active: Potency [6] 0.0059 µM

Oc1ccc([C@H]2Oc3ccc(/C=C/c4cc(O)cc(O)c4)cc3C2c2cc(O)cc(O)c2)cc1 (stereo partly drawn)
inactive: Potency [11] | Potency [1] | Potency [2] | Potency [3] | Potency [7] | Potency [12] | outcome [4] | Potency [5]
active: Potency [6] 0.003 µM

Oc1ccc(/C=C2/c3cc(O)cc(O)c3C(c3ccc(O)cc3)[C@H]2c2cc(O)cc(O)c2)cc1 (stereo partly drawn)
inactive: Potency [1] | Potency [3] | Potency [7] | Potency [12] | Potency [6]

C=C(C)C(=O)O[C@H]1C[C@H](C)[C@@H](OC(C)=O)CC[C@@]2(C)O[C@@H]2[C@H]2OC(=O)C(COC(C)=O)=C12
active: Potency [11] 6.68 µM | Potency [1] 3.72 µM
inactive: outcome [4]

C[C@]12CC[C@]3(C1)[C@H](CC2=O)CC(OC(=O)c1ccccc1)[C@H]1[C@@](CO)(C(=O)O)CCC[C@@]13C (stereo partly drawn)
inactive: Potency [2] | Potency [5]

COC(=O)CNC(=O)C(=O)OC
inactive: activity change, negative = inhibition [17] -16.2% [at 3.88 µM]

C=C[C@]1(C)CC[C@@H]([C@H](C)C(=O)OCC)O1
inactive: Potency [11] | outcome [4]

C/C=C/C(=O)[C@@H](C)C1=CC(=O)C2=C(O[C@@]34CC[C@H](O)C(C)(C)[C@@H]3CC[C@H](C)[C@@]4(C)C2)C1=O
active: Potency [1] 2.96 µM | Potency [12] 20.9 µM

CCC[C@@H](C)/C=C(\C)[C@H](O)[C@H](C)/C=C/CC[C@@H](O)[C@H](C)[C@H](O)[C@H](C)[C@H](O)[C@H](C)[C@H]1O[C@H]([C@H](C)C(=O)O)CC[C@@H]1C
active: Potency [3] 11.8 µM | Potency [7] 9.35 µM | Potency [6] 5.94 µM

Cc1ccc(Nc2ncc3c(n2)N(C)C(=O)N(c2cc(NC(=O)c4cccc(C(F)(F)F)c4)ccc2C)C3)cn1
-1.4: Z-AUC ([18]; measured here: PEO4 Z-AUC)
inactive: Z-AUC [18] -1.89
active: Potency [8] 0.0332 µM | Potency [9] 0.059 µM
-2.2: Z-AUC ([18]; measured here: PEO1 parental Z-AUC)

C[C@@H]1C(=O)[C@]23CC[C@H]1C[C@]21O[C@H]2C(C)(C)C=CC(=O)[C@]23COC1=O
inactive: Potency [11] | Potency [1] | Potency [2] | Potency [3] | Potency [6] | outcome [4] | Potency [5]

CC(C)n1cc(-c2ccc(Oc3ccccc3)cc2)c2c(N)ncnc21
active: Potency [8] 1.64 µM | Potency [9] 2.06 µM
inactive: Potency [10]
